{"source": "PubChem BioAssay", "note": "Some of the results follow. The source made the active and inactive calls.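 Rule for the calls, unless noted: active = GFP signal as percent of the solvent control above about 150%, meaning raised reporter expression (limit read from the data); inconclusive = fewer than 70 cells counted in the well; inactive = the rest.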", "data": [{"assay": "reduced mouse 2C T cell binding to pMHC/ICAM-1 vesicles – MLPCN validation set, flow cytometry, LFA-1/ICAM-1 modulator project, pilot screen (AID 2523;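 active = response below a set limit, under 55% cells CD8-positive and vesicle-bound, and CD8 cells' 90th-percentile brightness under 279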;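 for vesicle binding response: mean PE anti-B7-1 fluorescence of CD8+ cells relative to row control; 100% = QL9-loaded vesicles with DMSO vehicle in the same plate row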)", "conditions": "2C mouse CD8+ T cells, at 7 µM, stronger effect = lower value; double positive events: measured here: CD8+/vesicle+ event percentage", "units": {"double positive events": "%"}, "values": [{"smiles": "CS(=O)(=O)Oc1ccc2c(c1)O/C(=C\\C=C\\c1ccccc1)C2=O", "vesicle binding response": "247% (inactive)", "double positive events": 64.8}, {"smiles": "CC(C)NC[C@@H](O)c1ccc(O)c(O)c1", "double positive events": 58, "vesicle binding response": "125% (inactive)"}, {"smiles": "CN1CCc2cccc3c2[C@H]1Cc1ccc(O)c(O)c1-3", "vesicle binding response": "187% (inactive)", "double positive events": 61}, {"smiles": "O=C(NCCN1CCOCC1)c1ccc(Cl)cc1", "double positive events": 64.3, "vesicle binding response": "168% (inactive)"}, {"smiles": "O=C(NCCN1CCCCC1)c1c(O)c2ccccc2[nH]c1=O", "double positive events": 61.8, "vesicle binding response": "38% (inactive)"}, {"smiles": "COc1ccc(S(=O)(=O)N2CCN(C(=O)COc3ccc4c(C)cc(=O)oc4c3)CC2)cc1", "double positive events": 90}, {"smiles": "COc1ccc2cc(-c3nc4ccccc4n3C)c(=O)oc2c1", "vesicle binding response": "147% (inactive)", "double positive events": 65.4}, {"smiles": "CCn1c(=N)c(C(=O)NC)cc2c(=O)n3cccc(C)c3nc21", "double positive events": 55.2, "vesicle binding response": "26.6% (inactive)"}, {"smiles": "Oc1ccc(Cl)cc1Cc1cc(Cl)ccc1O", "double positive events": 63.4, "vesicle binding response": "194% (inactive)"}, {"smiles": "COC(=O)c1cc(-c2ccc(OC)c(OC)c2)on1", "vesicle binding response": "155% (inactive)", "double positive events": 64.8}, {"smiles": "CNc1nc(N(C)C)nc(N(C)C)n1", "double positive events": 62.1, "vesicle binding response": "64.3% (inactive)"}, {"smiles": "C(=C\\c1ccccc1)/CN1CCN(C(c2ccccc2)c2ccccc2)CC1", "double positive events": 66.7}, {"smiles": "Cc1[nH]c2ccccc2c1C(=O)CN1CCCC1", "double positive events": 61.6, "vesicle binding response": "26% (inactive)"}, {"smiles": "CCOc1ccccc1C(=O)NCCC(=O)O", "vesicle binding response": "64.9% (inactive)", "double positive events": 60.3}]}, {"assay": "yeast TOR reporter LAP4-GFP level changes – cell-based, second cherry pick, flow cytometry, confirmation (AID 2621);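 note: ratio of well median GFP fluorescence to plate DMSO mean so 100% = DMSO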", "conditions": "S. cerevisiae LAP4-GFP strain, 3 h, at 10 µM, stronger effect = higher value", "values": [{"smiles": "CCc1nnc(SCc2cccc(F)c2)nc1CC", "GFP response vs DMSO": "104% (inactive)"}, {"smiles": "COc1ccc(C)cc1NC(=O)CSc1nc(SC)ns1", "GFP response vs DMSO": "97.2% (inactive)"}, {"smiles": "COC(=O)C[n+]1cccc2ccccc21", "GFP response vs DMSO": "106% (inactive)"}, {"smiles": "Cc1cc(C)c2nc3nc(C)cc(C)c3c(N)c2c1", "GFP response vs DMSO": "99% (inactive)"}, {"smiles": "COc1ccc(C2(C)ON(c3ccccc3C(F)(F)F)C2=O)cc1", "note": "(stereo not drawn)", "GFP response vs DMSO": "113% (inactive)"}, {"smiles": "CCCCNc1c(-c2cccc(Sc3ccc(OC)cc3)c2)nc2ccccn12", "GFP response vs DMSO": "138% (inactive)"}, {"smiles": "C#CCOCCOCCOCCNc1nc(N2CCN(C(=O)CCCCCCCCCCNC(=O)[C@H](CCCCN)n3cc(C)nn3)CC2)nc(N2CCN(C(=O)CCCCCCCCCCNC(=O)[C@H](CO)n3cc(CCCSC)nn3)CC2)n1", "GFP response vs DMSO": "109% (inactive)"}, {"smiles": "O=C(Nc1nnc(-c2ccc(Cl)cc2)o1)c1ccccc1Br", "GFP response vs DMSO": "174% (active)"}, {"smiles": "Cc1ccc(S/C(=N\\S(=O)(=O)c2ccc(Cl)cc2)c2ccccc2)cc1", "GFP response vs DMSO": "101% (inactive)"}, {"smiles": "CC1=C/C(=N\\OS(=O)(=O)c2ccccc2)C=CC1=O", "GFP response vs DMSO": "126% (inactive)"}, {"smiles": "CCC(=C/c1sc2ccc3ccccc3c2[n+]1C)/C=C1\\Sc2ccc3ccccc3c2N1C", "GFP response vs DMSO": "2930% (active)"}, {"smiles": "COc1ccc(-c2nc(CS(=O)(=O)CC(=O)NCc3cccc(Br)c3)c(C)o2)cc1", "GFP response vs DMSO": "109% (inactive)"}, {"smiles": "Cc1ccc2nc(N(CCN(C)C)C(=O)C3=COCCO3)sc2c1", "GFP response vs DMSO": "102% (inactive)"}, {"smiles": "COc1ccc(CCNC(=O)CS(=O)(=O)Cc2nc(-c3ccc(C)cc3)oc2C)cc1OC", "GFP response vs DMSO": "103% (inactive)"}, {"smiles": "COc1ccc2nc(N3CCN(C(=O)c4ccc([N+](=O)[O-])o4)CC3)sc2c1", "GFP response vs DMSO": "252% (active)"}, {"smiles": "O=C(NC(=S)NC1CCS(=O)(=O)C1)c1cccc([N+](=O)[O-])c1", "note": "(stereo not drawn)", "GFP response vs DMSO": "101% (inactive)"}, {"smiles": "CCOC(=O)c1cnc(SCC(=O)NCc2ccco2)nc1N", "GFP response vs DMSO": "99.2% (inactive)"}, {"smiles": "CCN1/C(=C/c2ccc3ccc(C)cc3[n+]2CC)Sc2ccccc21", "GFP response vs DMSO": "392% (active)"}, {"smiles": "CC(Oc1ccc2ccccc2c1)C(=O)NNC(=S)NC(=O)c1ccco1", "note": "(stereo not drawn)", "GFP response vs DMSO": "312% (active)"}, {"smiles": "Clc1cccc(CN2COc3c(cc(Cl)c4cccnc34)C2)c1", "GFP response vs DMSO": "127% (inactive)"}, {"smiles": "CC(C)[C@@H]1COC(c2cccc(C3=N[C@H](C(C)C)CO3)c2)=N1", "GFP response vs DMSO": "99% (inactive)"}, {"smiles": "CCn1c(SCCC(C)C)nnc1-c1c[nH]c2ccccc12", "GFP response vs DMSO": "95.2% (inactive)"}, {"smiles": "CN(Cc1ccccc1)C(=O)C(=O)c1cn(CC(=O)N2CCCC2)c2ccccc12", "GFP response vs DMSO": "103% (inactive)"}, {"smiles": "COc1cccc(/C=N/Nc2ncc(C(F)(F)F)cc2Cl)c1O", "GFP response vs DMSO": "200% (active)"}, {"smiles": "O=C(COc1cccnc1[N+](=O)[O-])Nc1ccc(Cl)cc1F", "GFP response vs DMSO": "99.2% (inactive)"}, {"smiles": "CCCn1nc(C(=O)NNC(=O)CCOc2ccccc2OCC)c2ccccc2c1=O", "GFP response vs DMSO": "102% (inactive)"}]}, {"assay": "TOR pathway reporter MEP2-GFP, hit retest – S. cerevisiae, flow cytometry GFP, second cherry picks, confirmation (AID 2622;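 active = GFP signal above 150% of the solvent control wells, that is a rise of more than half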;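 note: median channel GFP fluorescence of all gated yeast cells per well; ratio of median GFP to plate DMSO average so 100% = DMSO level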)", "conditions": "S. cerevisiae MEP2-GFP strain, 3 h, at 10 µM, stronger effect = higher value", "values": [{"smiles": "CCc1nnc(SCc2cccc(F)c2)nc1CC", "GFP response vs DMSO": "96.1% (inactive)"}, {"smiles": "COc1ccc(C)cc1NC(=O)CSc1nc(SC)ns1", "GFP response vs DMSO": "97.8% (inactive)"}, {"smiles": "COC(=O)C[n+]1cccc2ccccc21", "GFP response vs DMSO": "103% (inactive)"}, {"smiles": "Cc1cc(C)c2nc3nc(C)cc(C)c3c(N)c2c1", "GFP response vs DMSO": "103% (inactive)"}, {"smiles": "COc1ccc(C2(C)ON(c3ccccc3C(F)(F)F)C2=O)cc1", "note": "(stereo not drawn)", "GFP response vs DMSO": "103% (inactive)"}, {"smiles": "CCCCNc1c(-c2cccc(Sc3ccc(OC)cc3)c2)nc2ccccn12", "GFP response vs DMSO": "129% (inactive)"}, {"smiles": "C#CCOCCOCCOCCNc1nc(N2CCN(C(=O)CCCCCCCCCCNC(=O)[C@H](CCCCN)n3cc(C)nn3)CC2)nc(N2CCN(C(=O)CCCCCCCCCCNC(=O)[C@H](CO)n3cc(CCCSC)nn3)CC2)n1", "GFP response vs DMSO": "119% (inactive)"}, {"smiles": "O=C(Nc1nnc(-c2ccc(Cl)cc2)o1)c1ccccc1Br", "GFP response vs DMSO": "120% (inactive)"}, {"smiles": "Cc1ccc(S/C(=N\\S(=O)(=O)c2ccc(Cl)cc2)c2ccccc2)cc1", "GFP response vs DMSO": "105% (inactive)"}, {"smiles": "CC1=C/C(=N\\OS(=O)(=O)c2ccccc2)C=CC1=O", "GFP response vs DMSO": "145% (inactive)"}, {"smiles": "CCC(=C/c1sc2ccc3ccccc3c2[n+]1C)/C=C1\\Sc2ccc3ccccc3c2N1C", "GFP response vs DMSO": "285% (active)"}, {"smiles": "COc1ccc(-c2nc(CS(=O)(=O)CC(=O)NCc3cccc(Br)c3)c(C)o2)cc1", "GFP response vs DMSO": "119% (inactive)"}, {"smiles": "Cc1ccc2nc(N(CCN(C)C)C(=O)C3=COCCO3)sc2c1", "GFP response vs DMSO": "105% (inactive)"}, {"smiles": "COc1ccc(CCNC(=O)CS(=O)(=O)Cc2nc(-c3ccc(C)cc3)oc2C)cc1OC", "GFP response vs DMSO": "99.6% (inactive)"}, {"smiles": "COc1ccc2nc(N3CCN(C(=O)c4ccc([N+](=O)[O-])o4)CC3)sc2c1", "GFP response vs DMSO": "255% (active)"}, {"smiles": "O=C(NC(=S)NC1CCS(=O)(=O)C1)c1cccc([N+](=O)[O-])c1", "note": "(stereo not drawn)", "GFP response vs DMSO": "105% (inactive)"}, {"smiles": "CCOC(=O)c1cnc(SCC(=O)NCc2ccco2)nc1N", "GFP response vs DMSO": "97.8% (inactive)"}, {"smiles": "CCN1/C(=C/c2ccc3ccc(C)cc3[n+]2CC)Sc2ccccc21", "GFP response vs DMSO": "1240% (active)"}, {"smiles": "CC(Oc1ccc2ccccc2c1)C(=O)NNC(=S)NC(=O)c1ccco1", "note": "(stereo not drawn)", "GFP response vs DMSO": "175% (active)"}, {"smiles": "Clc1cccc(CN2COc3c(cc(Cl)c4cccnc34)C2)c1", "GFP response vs DMSO": "130% (inactive)"}, {"smiles": "CC(C)[C@@H]1COC(c2cccc(C3=N[C@H](C(C)C)CO3)c2)=N1", "GFP response vs DMSO": "98.2% (inactive)"}, {"smiles": "CCn1c(SCCC(C)C)nnc1-c1c[nH]c2ccccc12", "GFP response vs DMSO": "96.1% (inactive)"}, {"smiles": "CN(Cc1ccccc1)C(=O)C(=O)c1cn(CC(=O)N2CCCC2)c2ccccc12", "GFP response vs DMSO": "96.1% (inactive)"}, {"smiles": "COc1cccc(/C=N/Nc2ncc(C(F)(F)F)cc2Cl)c1O", "GFP response vs DMSO": "143% (inactive)"}, {"smiles": "O=C(COc1cccnc1[N+](=O)[O-])Nc1ccc(Cl)cc1F", "GFP response vs DMSO": "101% (inactive)"}, {"smiles": "CCCn1nc(C(=O)NNC(=O)CCOc2ccccc2OCC)c2ccccc2c1=O", "GFP response vs DMSO": "97.8% (inactive)"}]}]}
